# Bioassay records (PubChem BioAssay)
# Most compounds without a hit are left out; they make up all but 4.6% or so of the library.
# tim23-1 inh: growth inhibitors of tim23-1 mutant yeast; S. cerevisiae tim23-1 growth, BacTiter-Glo luminescence, 24 h; inhibition, % at 20 µM; 330,000 tested, 1.3% active;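 active = growth inhibition of the mutant yeast at or above 50%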;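 also: temperature-sensitive mutant grown at 25 °C; plate controls were DMSO-treated mutant yeast for no effect and medium wells lacking yeast for full effect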
# NLRP3 yeast inh: blocks the NALP3 inflammasome reconstituted in yeast; 330,000 tested, 0.39% active; AID 2825; inhibition, % at 10 µM; Yeast reconstituted NLRP3/ASC/caspase-1, beta-gal luminescence, 24 h;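 active = inhibition of 50% or more; inactive = inhibition below 50%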;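 also: plate controls were induced DMSO wells for no effect and uninduced yeast grown without galactose for full effect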
# SKKanGAS inh: blocks kanamycin growth of S. pyogenes SKKanGAS strain; BacTiter-Glo, 6 h; inhibition, % at 7.5 µM; 300,000 tested, 1.3% active; AID 1662;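 active = mean replicate score, as percent of positive control median, at least 50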;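 also: strain carries kanamycin resistance gene driven by streptokinase promoter and grows in 40 µg/ml kanamycin; loss of luminescence reflects streptokinase promoter inhibition or plain growth inhibition; 0% = median of DMSO wells and 100% = positive control at its reference dose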
# TIM10 inh: growth inhibitors of TIM10 yeast strain | S. cerevisiae TIM10 strain growth, BacTiter-Glo luminescence, 24 h | inhibition, % at 10 µM | 330,000 tested, 1.4% active | AID 463195;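 active = inhibition of 40% or more at the single tested concentration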;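 also: wild-type TIM10 isogenic control strain grown at permissive 25 °C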
# tim10-1 inh: growth inhibitors of tim10-1 mutant yeast; S. cerevisiae tim10-1 ts strain growth, BacTiter-Glo, 24 h; inhibition, % at 20 µM; 330,000 tested, 2.2% active;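 active = inhibition of at least 40%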;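 also: mutant grown at 25 °C; 0% = DMSO wells with yeast and 100% = wells holding no yeast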
# tim10-1 confirm: confirmation of tim10-1 mutant yeast growth inhibitors; shares compounds with tim10-1 inh; S. cerevisiae tim10-1 ts strain growth, BacTiter-Glo, 24 h; inhibition, % at 20 µM; 7,400 tested, 56% active;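 active = inhibition of yeast growth at or above a set limit in either of two repeat tests at 20 µM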;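 also: tim10-1 mutant grown at permissive 25 °C to find synthetic lethal compounds; 0% = DMSO yeast wells and 100% = medium wells without yeast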
# * hit, by the source's call; . = not tested or not shown.
SMILES,tim23-1 inh,NLRP3 yeast inh,SKKanGAS inh,TIM10 inh,tim10-1 inh,tim10-1 confirm
CCOC(=O)Cc1csc(NC(=S)NC(=O)C(C)(C)C)n1,33.8,-3.5,1.1,17.3,41.2*,18.2
C=CCSC1=N/C(=C\c2cc(OCC)c(OC(C)=O)c([N+](=O)[O-])c2)C(=O)S1,27.4,-57.5,-4.2,12.0,42.3*,25.2
O=C(Nc1ccc(F)cc1)C1COc2ccccc2O1 (configuration not stated),10.0,3.9,-1.4,16.1,-1.7,.
CCOC(=O)c1sc2ncnc(NCc3ccco3)c2c1C,36.4,16.7,23.3,25.9,47.4*,35.0*
Cc1ccc(C)c(NC(=S)NNC(=O)c2cc3c(s2)CCC(C)C3)c1 (configuration not stated),32.8,6.3,9.2,22.3,44.1*,33.7*
N#CC1=C(N)Oc2cc3c(cc2C1c1ccc(Cl)cc1)OCO3 (configuration not stated),29.2,12.4,27.3,-11.1,43.5*,-10.8
Cc1c(C)n(C)c2ccc(C(=O)Nc3cccc4ccccc34)cc12,38.3,25.5,2.2,24.4,42.6*,32.1*
O=[N+]([O-])c1ccc(N2CCN(c3ccccc3)CC2)nc1,2.6,8.4,7.2,-1.1,0.1,.
CC(C)c1ccc(S(=O)(=O)N2CCN(C(=O)C3CCCC3)CC2)cc1,25.2,23.7,4.7,10.2,13.4,.
CCCCc1ccc(NC(=S)NCc2cccc(OC)c2)cc1,17.4,13.3,8.2,32.6,43.7*,29.7
COC(=O)c1ccc(CNC(=O)COC(=O)c2ccccc2-c2ccccc2)cc1,34.7,13.6,24.5,5.8,26.6,.
CCOC(=O)/C=C/C(=O)Nc1cccc([N+](=O)[O-])c1,38.0,1.7,4.0,36.5,56.4*,71.2*
COc1ccc(OC)c2sc(N3CCCCC3)nc12,26.3,23.5,-7.2,21.4,43.0*,24.6
Cc1c(NC(=O)C(C)Oc2ccc(Br)cc2)c(=O)n(-c2ccccc2)n1C (configuration not stated),13.2,17.4,.,3.5,1.1,.
O=C(c1cc(-c2ccco2)nn1-c1cccc(Cl)c1)N1CCCCC1,40.6,22.0,5.5,15.7,46.4*,26.9
CCc1noc(C)c1C(=O)NNC(=O)COc1ccccc1C,-10.4,3.2,.,-3.2,-13.8,.
COc1cc2ccccc2cc1C(=O)N(CCN(C)C)c1nc2ccc(C)cc2s1,19.5,25.0,4.6,31.9,42.2*,13.7
CCOC(=O)Nc1ccc2nc(Sc3ccc(Cl)cc3)sc2c1,26.6,17.5,23.9,20.4,42.1*,33.5*
O=C(c1ccc(COc2ccccc2Br)cc1)N1CCCCCC1,38.7,17.8,7.8,27.9,40.9*,27.4
Cc1ccnc(NC(=O)CNC(=O)c2ccc(Br)o2)c1,-7.3,6.1,-0.4,-5.5,-15.6,.
Cc1ccc(C2=NN(CC(=O)NCCC(C)C)C(=O)CC2)cc1,1.5,-6.4,-6.1,8.7,7.7,.
CCCN(CCC)C(=O)c1cc(S(=O)(=O)N2CCCCC2)c[nH]1,17.2,12.9,-3.0,-1.8,12.6,.
CCOC(=O)C1=C(CSc2nc(-c3ccncc3)ccc2C#N)OC(N)=C(C#N)C1c1cccnc1 (configuration not stated),11.1,-7.8,-0.3,19.6,18.9,.
O=C(c1cc(C2CC2)nc2ccccc12)N1N=C(C(F)F)CC1(O)C(F)F (configuration not stated),10.0,8.1,-4.1,6.4,10.9,.
O=C(NCc1ccc2c(c1)OCO2)c1nc(S(=O)(=O)Cc2ccccc2)ncc1Cl,43.1,13.0,-3.3,38.6,55.4*,25.8
SMILES,tim23-1 inh,NLRP3 yeast inh,SKKanGAS inh,TIM10 inh,tim10-1 inh,tim10-1 confirm
Cc1ccc(C2CC(c3ccc(Cl)cc3)=NNC2=O)cc1 (configuration not stated),25.3,18.4,2.2,1.4,-10.8,.
Cc1cc(OC(=O)c2cccc(Br)c2)c([N+](=O)[O-])c(=O)[nH]1,4.2,3.2,-7.4,7.3,45.8*,-8.3
Cc1cc(C(C)(C)C)ccc1OC(=O)C1=CC=CN2CCS(=O)(=O)N=C12,-13.7,14.5,.,-5.4,-2.7,.
Cc1ccc(OC(=O)c2ccc([N+](=O)[O-])cc2Cl)cn1,22.0,3.7,-1.4,13.3,42.6*,23.4
CC(=O)Oc1ccc(/C=C2/Oc3ccccc3C2=O)cc1,39.6,4.8,18.3,25.9,44.4*,8.5
CN(C)c1ccc(C(=S)N2CCN(c3ccccc3)CC2)cc1,43.3,3.8,9.0,32.3,46.0*,36.3*
CCOc1ccc2[nH]cc(-c3csc(N)n3)c2c1,10.0,12.5,14.7,-2.4,12.0,.
O=C(/C=C/c1cccc([N+](=O)[O-])c1)NCCSCc1ccccc1Cl,40.9,13.3,0.2,35.7,36.0,.
COc1ccc2cc(C(=O)N3CCCC(Nc4ccc(F)cc4)C3)n(C)c2c1 (configuration not stated),30.2,9.7,8.6,-0.9,18.5,.
COc1ccc(NC(=O)c2ccc(CN3CCN(c4ccccc4)CC3)cc2)cc1OC,16.7,17.4,.,4.4,27.9,.
CC1(c2ccccc2)NC(=O)N(CC(=O)NCC2CCCO2)C1=O (configuration not stated),13.4,5.7,.,11.9,4.6,.
Cc1cccc(C(C(=O)NC2CCCCC2)N(Cc2cccnc2)C(=O)c2csnn2)c1 (configuration not stated),3.6,0.9,0.4,-6.3,-3.0,.
CC(C)(C)n1nnnc1C(c1cccnc1)N(Cc1ccccc1)Cc1cccs1 (configuration not stated),26.9,5.4,16.3,33.7,56.3*,33.0*
COc1cccc(/C=C/C(=O)c2cccc([N+](=O)[O-])c2)c1,48.7,6.3,-4.6,19.4,39.8,.
Cc1cc(C)c(/C=C(\C#N)C(N)=S)c(C)c1,45.5,12.1,-7.6,27.3,40.7*,23.4
Cc1ccccc1NC1=CC(=O)CC(C)(C)C1,-9.2,9.0,-2.0,-4.9,13.7,.
O=C(NCc1ccccc1)c1nc(S(=O)(=O)Cc2ccccc2)ncc1Cl,42.1,6.5,-9.4,31.0,51.6*,9.3
CC(=O)Nc1ccc(S(=O)(=O)NCCC(=O)NCC2COc3ccccc3O2)cc1 (configuration not stated),3.2,1.4,-5.1,6.7,5.3,.
CN1/C(=C\C(=S)NC(=O)c2ccc([N+](=O)[O-])cc2)C(C)(C)c2ccccc21,-2.9,22.8,3.5,9.4,12.3,.
COC(=O)c1ccc2nc(Nc3nc4ccc(F)cc4s3)sc2c1,.,.,19.1,.,.,.
COc1ccccc1C(C)NC(=O)c1ccc(NC(=O)CC2SC(N3CCCC3)=NC2=O)cc1 (configuration not stated),17.8,18.0,.,15.9,6.8,.
CC(C)NC(=O)c1ccc(-c2ccccc2C(F)(F)F)o1,30.4,44.5,-4.1,18.1,26.1,.
COc1ccccc1/C=C1\SC(=S)N(NS(=O)(=O)c2ccc(C)cc2)C1=O,39.7,-28.2,16.7,16.5,44.4*,17.9
Brc1cccc(-c2nnc(SCc3ccon3)n2-c2ccccc2)c1,44.6,10.1,-6.4,26.3,40.6*,14.7
CC1(C)OC(=O)N(c2ccccc2)C12C=Cc1c(ccc3ccccc13)O2 (configuration not stated),-9.1,-1.8,21.8,23.2,42.5*,7.0
CCN(CC(=O)Nc1ccccc1C(F)(F)F)C(=O)c1ccccc1Cc1ccccc1,36.3,2.1,-1.1,20.3,29.0,.
